Assay outcomes from PubChem.
HP1b binding inh – HTS for Inhibitors of HP1-beta Chromodomain Interactions with Methylated Histone Tails | AID 540317, 2011 | actives 0.56% (n = 390,000) | Potency, µM (top dose mostly 114 µM), usual class: inhibitors | AlphaScreen HP1-beta / biotin-H3K9me3 peptide binding | Chromobox protein homolog 1 (Homo sapiens), P83916; also: nearly all actives have a fitted effect of over 70% in size
Target sequence (P83916 whole entry, looked up): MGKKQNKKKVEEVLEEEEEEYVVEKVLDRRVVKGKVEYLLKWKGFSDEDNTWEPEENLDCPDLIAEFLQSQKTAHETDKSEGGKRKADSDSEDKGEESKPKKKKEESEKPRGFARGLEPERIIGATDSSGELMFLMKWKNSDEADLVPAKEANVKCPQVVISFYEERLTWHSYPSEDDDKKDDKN
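AlphaScreen: HP1-beta (50 nM) preformed 30 min with biotin-H3(1-18)K9me3 peptide (50 nM) in PBS pH 7.4, 0.01% Tween-20. Compound added for 30 min at RT, then streptavidin donor/nickel chelate acceptor beads (10 ug/mL) for 30 min.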
PLK1 PBD inh – qHTS for Inhibitors of PLK1-PDB (polo-like kinase 1 - polo-box domain): Primary Screen | actives 2.8% (n = 360,000) | Plk1 PBD binding of FITC phosphopeptide, fluorescence polarization | AID 720504, 2013 | Serine/threonine-protein kinase PLK1 (Homo sapiens), P53350 | Potency, µM, most hits filed as inhibitors; also: series mostly up to about 57 µM; nearly all actives have a fitted effect of over 65% in size
BAZ2B block – qHTS Assay for Inhibitors of BAZ2B | Bromodomain adjacent to zinc finger domain protein 2B (Homo sapiens), Q9UIF8 | AlphaScreen BAZ2B-H3K14Ac peptide displacement | Potency, µM (highest dose often 114 µM), most hits filed as inhibitors | actives 4.4% (n = 360,000) | AID 504333, 2011; also: nearly all actives have a fitted effect of over 60% in size
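BAZ2B (50 nM) with biotin-H3(5-23)K14Ac peptide (50 nM) in PBS pH 7.4, 0.01% Tween-20, preformed 30 min, then compound 30 min at room temperature; top concentration 110uM. AlphaScreen streptavidin donor/nickel chelate acceptor beads (10 ug/mL final), 20 min dark, signal read.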
Sfp PPTase inh – qHTS Assay for Inhibitors of Bacillus subtilis Sfp phosphopantetheinyl transferase (PPTase); 4'-phosphopantetheinyl transferase ffp (Bacillus subtilis), Q9F4F7; Biochemical Sfp PPTase activity, qHTS; Potency, µM, actives largely listed as inhibitors; actives 3.5% (n = 310,000); AID 1490, 2009;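 also: the enzyme is Sfp with the accession as filed and its product quenches rhodamine fluorescence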
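Step 1, compound plus 15 nM Sfp-PPTase, 15 min, room temperature. Step 2, add rhodamine-CoA (5 uM) and BHQ-2-YbbR (12.5 uM). Step 3, read 525/598 nm fluorescence at 0 and 30 min.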
G9a inh – qHTS Assay for Inhibitors of Histone Lysine Methyltransferase G9a | G9a H3K9 monomethylation, AlphaScreen, 2 h | Potency, µM (titrated, usually from 102 µM), actives largely listed as inhibitors | actives 8.8% (n = 350,000) | AID 504332, 2011; also: nearly all actives have a fitted effect of over 75% in size
Target sequence (Q96KQ7 913-1193 limits assumed): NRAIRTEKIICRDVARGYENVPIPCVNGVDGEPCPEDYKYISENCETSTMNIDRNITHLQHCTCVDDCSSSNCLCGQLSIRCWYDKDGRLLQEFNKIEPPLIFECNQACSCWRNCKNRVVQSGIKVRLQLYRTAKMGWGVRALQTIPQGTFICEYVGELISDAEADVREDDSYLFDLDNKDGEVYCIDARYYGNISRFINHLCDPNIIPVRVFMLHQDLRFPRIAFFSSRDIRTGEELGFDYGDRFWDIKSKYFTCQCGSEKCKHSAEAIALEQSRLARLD
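Methyltransferase reactions run at room temperature for 2 h (20 nM enzyme, 500 nM biotin-H3K9 peptide, 20 uM SAM) after a 15 min compound preincubation; product detected by AlphaScreen beads and anti-H3K9me1 antibody.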
JMJD2A Tudor inh – qHTS Assay for Inhibitors of JMJD2A-Tudor Domain; AlphaScreen JMJD2A-Tudor / H3K4me3 peptide binding; Potency, µM (highest dose often 114 µM), actives largely listed as inhibitors; actives 4.4% (n = 390,000); AID 504339, 2011; also: nearly all actives have a fitted effect of over 50% in size
Large screens that a line does not name were inactive. Rows were chosen to be rich in hits. Some 12% of all compounds tested hit in one or more screens of this group. Calls follow the shape of the dose curve; as a rule, active = well fitted curve in the direction sought with a large enough effect; inconclusive = small, poorly fitted or top-dose-only effect, or another doubt; inactive = no such curve, though single readings can be large; an effect the other way counts as inactive or inconclusive.

O=C1CCCC(O)=C1N=Nc1ccc2c(c1)OCO2	BAZ2B block inconclusive, JMJD2A Tudor inh inconclusive
COc1ccccc1N1CCN(C2CCN(S(=O)(=O)c3ccc4ccccc4c3)CC2)CC1	HP1b binding inh inconclusive, BAZ2B block inconclusive, G9a inh 45µM, JMJD2A Tudor inh inconclusive
CC(Oc1ccccc1)C(=O)Nc1ccc(C(=O)OCc2cc(=O)n3ccsc3n2)cc1 (stereo unspecified)	none (no result: PLK1 PBD inh, Sfp PPTase inh)
CCOc1ccc(/C=C2\CCC(C3CCCC3)C2=O)cc1 (stereo unspecified)	none
Cc1ccc(NC(=O)CN(C)C2CCCCC2)cc1Br	HP1b binding inh inconclusive, BAZ2B block 50µM, Sfp PPTase inh 56µM, JMJD2A Tudor inh 18µM
COc1ccccc1-c1ccc2ncnc(NCc3cnc(C)cn3)c2c1	none (no result: HP1b binding inh, PLK1 PBD inh, BAZ2B block, JMJD2A Tudor inh)
Cc1cc(C(=O)COc2ccc([N+](=O)[O-])cc2)c(C)n1C1CC1	none
COc1ccc(S(=O)(=O)NNC(=O)C23CC4CC(CC(C4)C2)C3)cc1	G9a inh 79.4µM
CCOc1ccccc1NC(=O)Cn1c(=O)n(-c2ccc(C)c(C)c2)c(=O)c2c(C)c(C(=O)N(C)C)sc21	G9a inh inconclusive (no result: PLK1 PBD inh, Sfp PPTase inh)
CN(CCCCOc1ccc(F)cc1)Cc1ccccc1	HP1b binding inh inconclusive, BAZ2B block 79µM, JMJD2A Tudor inh 22µM (no result: G9a inh)
COCCN1C[C@@H](CO)O[C@@H](n2cnc3c(NCCCO)ncnc32)C1	none (no result: HP1b binding inh, BAZ2B block, Sfp PPTase inh, G9a inh, JMJD2A Tudor inh)
O=C(CCN1C(=O)C2CC=CCC2C1=O)Nc1cc(C(F)(F)F)ccc1N1CCCC1 (stereo unspecified)	G9a inh inconclusive (no result: Sfp PPTase inh)
COc1ccc(-c2sc(Nc3ccc(F)c(F)c3F)nc2CCC(=O)NN)cc1	JMJD2A Tudor inh 56.2µM
O=C(CCC(=O)N1CCN(c2ccc(O)cc2)CC1)c1cccs1	Sfp PPTase inh 25µM, G9a inh 13µM
COc1cccc(-n2nnnc2SCC(=O)NCCc2ccc(OC)c(OC)c2)c1	PLK1 PBD inh inconclusive
S=c1[nH]c2cnc(Cl)nc2[nH]1	PLK1 PBD inh 24µM, JMJD2A Tudor inh 40µM (no result: BAZ2B block, Sfp PPTase inh, G9a inh)
O=C(O)Cn1c2ccccc2c2ccccc21	none
CN(C)S(=O)(=O)c1ccc(C(=O)NCc2ccco2)cc1	none
O=C(c1ccco1)N1CCN(c2ncnc3c(-c4ccc(Cl)cc4)nsc23)CC1	Sfp PPTase inh inconclusive
COc1cc(C2Nc3ccccc3-c3nnc(SCc4ccc(Cl)cc4)nc3O2)ccc1OCC(=O)O (stereo unspecified)	none (no result: PLK1 PBD inh, Sfp PPTase inh)
Cc1ccc(OCC(=O)Nc2ccc(S(=O)(=O)Nc3ccccn3)cc2)cc1C	G9a inh 50µM
CC(=O)N1CCC2(CCN(Cc3ccc(C#N)cc3)CC2)CC1	none (no result: HP1b binding inh, PLK1 PBD inh, BAZ2B block, JMJD2A Tudor inh)
Cc1cc(NC(=O)CSc2ncnc3sc4c(c23)CCC(C)C4)no1 (stereo unspecified)	none (no result: HP1b binding inh, PLK1 PBD inh, JMJD2A Tudor inh)
N#Cc1ccccc1NC(=O)COC(=O)c1ccc2c(c1)OCO2	none (no result: Sfp PPTase inh)
O=C1CCN(C(=O)Nc2cccc(Cl)c2)N1	G9a inh 10µM, JMJD2A Tudor inh 20µM
CCc1ccc2nc(N(CCN(C)C)C(=O)c3ccc4ccccc4c3)sc2c1	BAZ2B block inconclusive, Sfp PPTase inh inconclusive, G9a inh 79.4µM, JMJD2A Tudor inh inconclusive
CNC(=O)c1[nH]cnc1C(=O)Nc1ccc(OC)cc1	BAZ2B block 79µM (no result: G9a inh)
C[C@]12CC[C@@H]3c4ccc(O)cc4CC[C@H]3[C@@H]1C[C@H](O)C2O (stereo partly specified)	none (no result: HP1b binding inh, PLK1 PBD inh, BAZ2B block, JMJD2A Tudor inh)
O=C(CSc1cccc2cccnc12)NCc1ccco1	Sfp PPTase inh 79µM (no result: G9a inh)
c1nnc(NC2=NCCCCC2)s1	none
CN1C(=O)C(O)(c2sc(N)nc2-c2ccccc2)c2ccccc21 (stereo unspecified)	none
CC(C)(C)c1ccc(OCC(=O)NNC(=S)NC(=O)c2ccco2)c(Br)c1	HP1b binding inh inconclusive, PLK1 PBD inh inconclusive, G9a inh 28µM, JMJD2A Tudor inh inconclusive
COc1cccc(/C(O)=C2/C(=O)C(=O)N(CCN3CCOCC3)C2c2cccs2)c1 (stereo unspecified)	G9a inh 45µM, JMJD2A Tudor inh inconclusive
CCn1c(-c2ccccn2)nc2cc(S(=O)(=O)N(C)C)ccc21	G9a inh 50µM
Cc1cc(=O)[nH]c2nnc(SCC(=O)Nc3ccc(OC(F)(F)F)cc3)n12	none (no result: PLK1 PBD inh, Sfp PPTase inh)
CC(C)c1ccc(N(CC(=O)NCc2ccco2)C(=O)CCC(=O)Nc2ccccn2)cc1	G9a inh 25µM
Cc1ccc(N2C(=O)c3ccccc3C2C(=O)c2ccc(O)cc2O)cc1 (stereo unspecified)	BAZ2B block 28µM, Sfp PPTase inh inconclusive, G9a inh inconclusive, JMJD2A Tudor inh 79µM
COC(=O)n1c(=S)oc2cc(Cl)ccc21	Sfp PPTase inh 25.1µM, G9a inh 2.51µM (no result: HP1b binding inh, PLK1 PBD inh, JMJD2A Tudor inh)
COc1cccc(C2CC(c3cccc(NS(C)(=O)=O)c3)=NN2C(=O)c2ccccc2)c1OC (stereo unspecified)	none
O=C(COC(=O)c1ccc[nH]c1=O)Nc1cc(S(=O)(=O)N2CCCCC2)ccc1Cl	PLK1 PBD inh inconclusive, JMJD2A Tudor inh 89µM
Cc1cc2occ(CC(=O)N(C)CC(=O)Nc3c(C)cccc3C)c2cc1C	G9a inh 40µM (no result: Sfp PPTase inh)
Cc1ccc(N2C(=O)SC(Cc3ccccc3)C2=O)cc1 (stereo unspecified)	HP1b binding inh inconclusive, PLK1 PBD inh 7.52µM, Sfp PPTase inh 22.4µM, G9a inh 8.91µM
COc1cccc(OC)c1OCCCNC1CCCC1	HP1b binding inh inconclusive, BAZ2B block inconclusive, JMJD2A Tudor inh 25µM (no result: G9a inh)
NCCC(=O)N1c2ccccc2Sc2ccccc21	none (no result: G9a inh)
O=C(CN1C(=O)COc2ccc(Cl)cc21)Nc1nccs1	none (no result: Sfp PPTase inh)
COc1ccc(Nc2ncnc3c2cnn3Cc2ccccc2)cc1	BAZ2B block 79µM, G9a inh 50µM, JMJD2A Tudor inh 89µM
Cc1ccc(NC(=O)CC2SC(=O)N(c3ccccc3)C2=O)cc1 (stereo unspecified)	PLK1 PBD inh 6.7µM, Sfp PPTase inh 20µM, G9a inh inconclusive
CCOCCCn1c(SCC(=O)NCc2ccco2)nc2c(sc3ccccc32)c1=O	Sfp PPTase inh 22.4µM
Cc1ccc(CN=c2c([N+](=O)[O-])nn(-c3cccc(C)c3)n2O)cc1	HP1b binding inh inconclusive, BAZ2B block inconclusive, JMJD2A Tudor inh 35µM
O=C(c1ccncc1)N1CCC[C@@]2(CCN(Cc3ccccc3)C2)C1	none (no result: HP1b binding inh, PLK1 PBD inh, BAZ2B block, JMJD2A Tudor inh)
CCCCC[C@H](O)/C=C/C=C/C/C=C\CCCC(=O)O	none (no result: HP1b binding inh, PLK1 PBD inh, BAZ2B block, G9a inh, JMJD2A Tudor inh)
